PubChem BioAssay AID1159580 (chemical genetic matrix, 2015)
Screen size: about 5,500 compounds; about 2,000 (36%) were called active. Roughly 18% stayed inconclusive and do not appear here. Rule as the data show it: active = normalized growth mostly below about 0.91 (no sharp cut-off); inconclusive = no clear call, values can overlap the other calls; inactive = mostly above about 0.92. The list shows a part of the results.

Test: chemical genetic growth profiling, strain panel (AID 1159580);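 also: tested at 20 µM; growth read once vehicle control cultures reached saturation at 30 °C; 1 = growth at the plate median or of vehicle wells; lower values mean less growth of the strain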
Details: S. cerevisiae deletion strains, growth OD

Measured: normalized growth

O=C(O)C1CN(CCCP(=O)(O)O)CCN1 (stereo unspecified)
inactive: locus YAL040C, strain CLN3, stronger effect = lower value 0.977 | locus YCL061C, strain MRC1 (second series), stronger effect = lower value 0.994 | locus YDR363W, strain ESC2, stronger effect = lower value 0.965 | locus YER002W, strain NOP16, stronger effect = lower value 0.975 | locus YGR078C, strain PAC10, stronger effect = lower value 0.966 | locus YGR229C, strain SMI1, stronger effect = lower value 0.967 | locus YJR075W, strain HOC1, stronger effect = lower value 0.987 | locus YNL128W, strain TEP1, stronger effect = lower value 1.02 | locus YNL175C, strain NOP13, stronger effect = lower value 0.974 | locus YNL197C, strain WHI3, stronger effect = lower value 0.99 | locus YNL224C, strain SQS1, stronger effect = lower value 0.991 | locus YOR083W, strain WHI5 (second series), stronger effect = lower value 1.04 | locus YPL055C, strain LGE1, stronger effect = lower value 0.951 | locus YPL241C, strain CIN2, stronger effect = lower value 0.984

COc1ccc(-c2cc(=O)c3c(O)c(OC)c(OC)c(OC)c3o2)cc1
inactive: locus YAL021C, strain ccr4, stronger effect = lower value 0.987 | locus YAL026C, strain drs2, stronger effect = lower value 0.988 | locus YAL030W, strain snc1, stronger effect = lower value 1 | locus YBL061C, strain skt5, stronger effect = lower value 0.99 | locus YBR009C, strain hhf1, stronger effect = lower value 0.995 | locus YBR023C, strain chs3, stronger effect = lower value 0.993 | locus YBR171W, strain sec66, stronger effect = lower value 0.999 | locus YBR231C, strain swc5, stronger effect = lower value 0.986 | locus YBR279W, strain paf1, stronger effect = lower value 0.999 | locus YCL011C, strain gbp2, stronger effect = lower value 0.987 | locus YCL016C, strain dcc1, stronger effect = lower value 0.968 | locus YCL069W, strain vba3, stronger effect = lower value 0.983 | locus YCR088W, strain abp1, stronger effect = lower value 0.996 | locus YDL005C, strain med2, stronger effect = lower value 0.986 | locus YDL040C, strain nat1, stronger effect = lower value 0.993 | locus YDR001C, strain nth1, stronger effect = lower value 0.992 | locus YDR069C, strain doa4, stronger effect = lower value 0.976 | locus YDR137W, strain rgp1, stronger effect = lower value 1 | locus YDR159W, strain sac3, stronger effect = lower value 1 | locus YDR195W, strain ref2 0.953 | locus YDR297W, strain sur2, stronger effect = lower value 0.987 | locus YDR334W, strain swr1, stronger effect = lower value 0.977 | locus YDR335W, strain msn5, stronger effect = lower value 0.995 | locus YDR392W, strain spt3, stronger effect = lower value 0.991 | locus YEL003W, strain gim4, stronger effect = lower value 0.984 | locus YEL037C, strain rad23, stronger effect = lower value 0.992 | locus YEL061C, strain CIN8 (second series), stronger effect = lower value 0.998 | locus YER015W, strain faa2, stronger effect = lower value 0.989 | locus YER016W, strain bim1, stronger effect = lower value 0.998 | locus YER111C, strain swi4, stronger effect = lower value 0.997 | locus YER155C, strain BEM2 (second series), stronger effect = lower value 0.978 | locus YFR010W, strain ubp6, stronger effect = lower value 1 | locus YGL167C, strain pmr1, stronger effect = lower value 0.995 | locus YGL173C, strain kem1, stronger effect = lower value 1.02 | locus YGL227W, strain vid30, stronger effect = lower value 1 | locus YGL240W, strain doc1, stronger effect = lower value 1 | locus YGL253W, strain hxk2, stronger effect = lower value 1 | locus YHR013C, strain ard1, stronger effect = lower value 0.971 | locus YHR027C, strain rpn1, stronger effect = lower value 0.964 | locus YHR142W, strain chs7, stronger effect = lower value 0.986 | locus YJL092W, strain hpr5, stronger effect = lower value 0.99 | locus YJL095W, strain BCK1 (second series), stronger effect = lower value 1 | locus YJL115W, strain asf1, stronger effect = lower value 0.979 | locus YJL129C, strain trk1, stronger effect = lower value 0.979 | locus YJL154C, strain vps35, stronger effect = lower value 0.988 | locus YJL164C, strain tpk1, stronger effect = lower value 1.01 | locus YJL166W, strain qcr8, stronger effect = lower value 0.998 | locus YJL187C, strain SWE1, stronger effect = lower value 0.995 | locus YKL160W, strain elf1, stronger effect = lower value 0.972 | locus YKR026C, strain gcn3, stronger effect = lower value 1.01 | locus YKR091W, strain srl3, stronger effect = lower value 0.994 | locus YLL001W, strain dnm1, stronger effect = lower value 0.999 | locus YLL026W, stronger effect = lower value 0.983 | locus YLL041C, strain sdh2, stronger effect = lower value 0.982 | locus YLR027C, strain aat2, stronger effect = lower value 0.991 | locus YLR221C, strain rsa3, stronger effect = lower value 0.992 | locus YLR258W, strain gsy2, stronger effect = lower value 0.982 | locus YLR262C, strain YPT6 (second series), stronger effect = lower value 1 | locus YLR320W, strain mms22, stronger effect = lower value 1 | locus YLR342W, strain FKS1, stronger effect = lower value 0.99 | locus YLR357W, strain rsc2, stronger effect = lower value 0.97 | locus YLR370C, strain arc18, stronger effect = lower value 0.983 | locus YLR384C, strain iki3, stronger effect = lower value 0.99 | locus YML120C, strain ndi1, stronger effect = lower value 0.992 | locus YMR058W, strain fet3, stronger effect = lower value 0.976 | locus YMR125W, strain sto1, stronger effect = lower value 0.974 | locus YMR129W, stronger effect = lower value 0.989 | locus YMR205C, strain PFK2, stronger effect = lower value 0.997 | locus YMR231W, strain pep5, stronger effect = lower value 1.01 | locus YNL071W, strain lat1, stronger effect = lower value 1 | locus YNL209W, strain ssb2, stronger effect = lower value 0.984 | locus YNL248C, strain rpa49, stronger effect = lower value 0.969 | locus YNL322C, strain KRE1 (second series), stronger effect = lower value 1.01 | locus YNR049C, strain mso1, stronger effect = lower value 0.984 | locus YOR001W, strain rrp6, stronger effect = lower value 0.998 | locus YOR070C, strain gyp1, stronger effect = lower value 0.99 | locus YOR080W, strain dia2, stronger effect = lower value 0.984 | locus YOR083W, strain WHI5, stronger effect = lower value 0.993 | locus YOR106W, strain vam3, stronger effect = lower value 0.955 | locus YOR265W, strain rbl2, stronger effect = lower value 0.983 | locus YOR270C, strain vph1, stronger effect = lower value 1.01 | locus YOR290C, strain snf2, stronger effect = lower value 0.955 | locus YPL051W, strain arl3, stronger effect = lower value 0.981 | locus YPL078C, strain atp4, stronger effect = lower value 0.991 | locus YPL106C, strain sse1, stronger effect = lower value 0.981 | locus YPL240C, strain hsp82, stronger effect = lower value 0.99

N#CCCCCOc1ccc2c(=O)cc(-c3ccccc3)oc2c1
inactive: locus YAR019C, strain CDC15, stronger effect = lower value 0.99 | locus YBL105C, strain PKC1, stronger effect = lower value 0.978 | locus YBR135W, strain CKS1, stronger effect = lower value 0.977 | locus YBR136W, strain MEC1, stronger effect = lower value 0.977 | locus YBR160W, strain CDC28, stronger effect = lower value 0.977 | locus YDL017W, strain CDC7, stronger effect = lower value 0.988 | locus YDL028C, strain MPS1, stronger effect = lower value 0.981 | locus YDL101C, strain DUN1, stronger effect = lower value 0.972 | locus YDL108W, strain KIN28, stronger effect = lower value 0.977 | locus YDL132W, strain cdc53, stronger effect = lower value 0.971 | locus YDL214C, strain PRR2, stronger effect = lower value 0.946 | locus YDR052C, strain DBF4, stronger effect = lower value 0.989 | locus YDR054C, strain cdc34, stronger effect = lower value 0.988 | locus YDR226W, strain ADK1, stronger effect = lower value 0.977 | locus YDR477W, strain SNF1, stronger effect = lower value 0.959 | locus YER123W, strain YCK3, stronger effect = lower value 0.954 | locus YER133W, strain GLC7, stronger effect = lower value 0.972 | locus YFL009W, strain cdc4, stronger effect = lower value 0.979 | locus YFL029C, strain CAK1, stronger effect = lower value 0.989 | locus YFR003C, strain YPI1, stronger effect = lower value 0.981 | locus YFR019W, strain FAB1, stronger effect = lower value 0.961 | locus YFR028C, strain CDC14, stronger effect = lower value 0.974 | locus YGR040W, strain KSS1, stronger effect = lower value 0.94 | locus YGR052W, strain FMP48, stronger effect = lower value 0.972 | locus YGR092W, strain DBF2, stronger effect = lower value 0.938 | locus YHR030C, strain SLT2, stronger effect = lower value 1.08 | locus YHR079C, strain IRE1, stronger effect = lower value 1.08 | locus YHR082C, strain KSP1, stronger effect = lower value 1.07 | locus YHR205W, strain SCH9, stronger effect = lower value 0.976 | locus YIL147C, strain SLN1, stronger effect = lower value 0.974 | locus YJL095W, strain BCK1, stronger effect = lower value 0.933 | locus YJL128C, strain PBS2, stronger effect = lower value 0.938 | locus YJL157C, strain FAR1, stronger effect = lower value 0.971 | locus YJR016C, strain ILV3, stronger effect = lower value 0.967 | locus YJR066W, strain TOR1 (second series), stronger effect = lower value 0.914 | locus YJR066W, strain TOR1, stronger effect = lower value 1.04 | locus YKL048C, strain ELM1, stronger effect = lower value 0.966 | locus YKL067W, strain YNK1, stronger effect = lower value 0.956 | locus YKL101W, strain HSL1, stronger effect = lower value 0.936 | locus YKL193C, strain SDS22, stronger effect = lower value 0.969 | locus YKL203C, strain TOR2, stronger effect = lower value 1.01 | locus YLR113W, strain HOG1, stronger effect = lower value 0.955 | locus YLR133W, strain CKI1, stronger effect = lower value 0.965 | locus YLR403W, strain SFP1, stronger effect = lower value 0.921 | locus YML070W, strain DAK1, stronger effect = lower value 0.956 | locus YMR001C, strain CDC5, stronger effect = lower value 0.978 | locus YMR205C, strain PFK2 (second series), stronger effect = lower value 0.967 | locus YMR277W, strain FCP1, stronger effect = lower value 0.976 | locus YNL006W, strain LST8, stronger effect = lower value 0.987 | locus YNL020C, strain ARK1, stronger effect = lower value 0.956 | locus YNL161W, strain CBK1, stronger effect = lower value 0.98 | locus YNL183C, strain NPR1, stronger effect = lower value 1.02 | locus YNL207W, strain RIO2, stronger effect = lower value 0.965 | locus YNL222W, strain SSU72, stronger effect = lower value 0.982 | locus YNL307C, strain MCK1 (second series), stronger effect = lower value 0.927 | locus YOL078W, strain AVO1, stronger effect = lower value 0.972 | locus YOL136C, strain PFK27, stronger effect = lower value 0.919 | locus YOR061W, strain CKA2, stronger effect = lower value 0.961 | locus YOR119C, strain RIO1, stronger effect = lower value 1.01 | locus YOR231W, strain MKK1, stronger effect = lower value 0.964 | locus YOR329C, strain SCD5, stronger effect = lower value 0.984 | locus YPL031C, strain PHO85, stronger effect = lower value 0.968 | locus YPL153C, strain RAD53, stronger effect = lower value 0.953 | locus YPL204W, strain HRR25, stronger effect = lower value 0.943 | locus YPL209C, strain IPL1, stronger effect = lower value 0.982 | locus YPR025C, strain CCL1, stronger effect = lower value 0.982 | locus YPR106W, strain ISR1, stronger effect = lower value 0.983 | locus YPR111W, strain DBF20, stronger effect = lower value 0.961 | strain NNK1, stronger effect = lower value 0.975 | strain TSCII, stronger effect = lower value 0.976
active: locus YPL256C, strain CLN2, stronger effect = lower value 1.15 [resistant]
